# Most compounds without a hit are left out; they make up all but 12% or so of the library.
# PLK1 PBD inh: inhibitors of human PLK1 polo-box domain binding; P53350; Plk1 PBD binding of FITC phosphopeptide, fluorescence polarization; Potency, µM, for the others: max response, negative = inhibition, most hits filed as inhibitors; hit rate 2.8% among 360,000; also: series mostly up to about 57 µM; % is scaled to controls: 0 for no effect and ±100 for the full control effect; nearly all actives have a fitted effect of over 65% in size
# Sfp PPTase inh: blocks B. subtilis Sfp PPTase activity; Q9F4F7; Biochemical Sfp PPTase activity, qHTS; Potency, µM, for inactives: largest response in the series, negative = inhibition, actives largely listed as inhibitors; hit rate 3.5% among 310,000; AID 1490;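 also: the enzyme is Sfp with the accession as filed and its product quenches rhodamine fluorescence; 0% = enzyme reaction without inhibitor and -100% = no enzyme wells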
#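 With Hepes-Na pH 7.6 buffer containing 10 mM MgCl2, Sfp (15 nM) modified BHQ-2-YbbR (12.5 uM) using rhodamine-CoA (5 uM). Two reads 30 minutes apart at 525/598 nm yielded each well's rate.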
# HP1b binding inh: blocks HP1-beta chromodomain binding to methylated histone tails. AlphaScreen HP1-beta / biotin-H3K9me3 peptide binding. Potency, µM (doses to about 114 µM), without a hit: at the top dose activity change, negative = inhibition, usual class: inhibitors. hit rate 0.56% among 390,000. AID 540317; also: nearly all actives have a fitted effect of over 70% in size
# Target sequence (P83916 whole entry, looked up): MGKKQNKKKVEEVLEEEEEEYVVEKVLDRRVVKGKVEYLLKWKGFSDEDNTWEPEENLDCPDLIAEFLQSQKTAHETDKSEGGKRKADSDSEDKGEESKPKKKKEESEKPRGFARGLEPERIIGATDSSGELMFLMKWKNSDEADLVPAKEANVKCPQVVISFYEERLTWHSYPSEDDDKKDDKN
#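 Compound inhibition of the preformed complex between 50 nM HP1-beta and 50 nM biotinylated H3K9me3 peptide was read by AlphaScreen. Buffer was PBS pH 7.4 with 0.01% Tween-20. Incubations ran 30 min at room temperature, with 10 ug/mL donor/acceptor beads.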
# BAZ2B block: blocks human BAZ2B; AlphaScreen BAZ2B-H3K14Ac peptide displacement; Potency, µM (top dose mostly 114 µM), for inactives: top-dose activity change, negative = inhibition, hits mostly inhibitors; hit rate 4.4% among 360,000; AID 504333; Q9UIF8; also: % is scaled to controls: 0 for no effect and ±100 for the full control effect; nearly all actives have a fitted effect of over 60% in size
#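 AlphaScreen displacement of biotin-H3(5-23)K14Ac peptide (50 nM final) from BAZ2B (50 nM final) in PBS pH 7.4, 0.01% Tween-20; complex preformed 30 min RT, then compounds (top 110 uM) 30 min RT, beads 20 min dark.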
# G9a inh: inhibitors of human histone lysine methyltransferase G9a; G9a H3K9 monomethylation, AlphaScreen, 2 h; Potency, µM (doses to about 102 µM), inactives show at the highest dose activity, negative = inhibition, hits mostly inhibitors; Q96KQ7; hit rate 8.8% among 350,000; also: % is scaled to controls: 0 for no effect and ±100 for the full control effect; nearly all actives have a fitted effect of over 75% in size
# Target sequence (Q96KQ7 913-1193 limits assumed): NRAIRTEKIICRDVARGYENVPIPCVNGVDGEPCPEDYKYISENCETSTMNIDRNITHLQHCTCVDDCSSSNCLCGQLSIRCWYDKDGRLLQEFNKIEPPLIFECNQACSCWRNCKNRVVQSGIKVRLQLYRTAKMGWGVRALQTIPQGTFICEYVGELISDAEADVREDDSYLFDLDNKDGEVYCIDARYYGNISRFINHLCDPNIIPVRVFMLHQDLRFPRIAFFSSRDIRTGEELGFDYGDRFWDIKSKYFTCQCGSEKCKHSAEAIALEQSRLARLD
#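 G9a (20 nM) was preincubated 15 min with compound, then reacted 2 h at room temperature with 500 nM biotin-H3K9 peptide and 20 µM SAM. Monomethyl-H3K9 detected by AlphaScreen using anti-H3K9me1 antibody.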
# JMJD2A Tudor inh: inhibitors of human JMJD2A Tudor domain | AID 504339 | O75164 | Potency, µM (doses to about 114 µM), for inactives: at the top dose activity change, negative = inhibition, usual class: inhibitors | AlphaScreen JMJD2A-Tudor / H3K4me3 peptide binding | hit rate 4.4% among 390,000; also: % is scaled to controls: 0 for no effect and ±100 for the full control effect; nearly all actives have a fitted effect of over 50% in size
# TbPYK inh: confirmation of Trypanosoma brucei pyruvate kinase inhibitors; Potency, µM (doses to about 76.9 µM), for inactives: top-dose activity change, negative = inhibition, most hits filed as inhibitors; hit rate 67% among 890; recombinant TbPYK, Kinase-Glo ATP luminescence; shares compounds with PLK1 PBD inh; also: % is scaled to controls: 0 for no effect and ±100 for the full control effect; nearly all actives have a fitted effect of over 70% in size
# TbPYK ADP-Glo: inhibits T. brucei pyruvate kinase in orthogonal ADP-Glo assay. hit rate 62% among 890. AID 720584. recombinant TbPYK, ADP-Glo luminescence, 60 min. Potency, µM (titrated, usually from 76.9 µM), for the others: at the top dose activity change, negative = inhibition, actives largely listed as inhibitors. shares compounds with PLK1 PBD inh; also: % is scaled to controls: 0 for no effect and ±100 for the full control effect; nearly all actives have a fitted effect of over 75% in size
# * hit, by the source's call; ? = inconclusive; / = not tested or not shown; [ ] = remark or other dose. Calls follow the shape of the dose curve; as a rule, active = well fitted curve in the direction sought with a large enough effect; inconclusive = small, poorly fitted or top-dose-only effect, or another doubt; inactive = no such curve, though single readings can be large; an effect the other way counts as inactive or inconclusive. Potency is read from the fitted curve at half-maximal effect.
SMILES,PLK1 PBD inh,Sfp PPTase inh,HP1b binding inh,BAZ2B block,G9a inh,JMJD2A Tudor inh,TbPYK inh,TbPYK ADP-Glo
Cc1cc(O)c2ccccc2c1O,/,-8.3%,/,/,?,/,/,/
O=C1CC(c2ccccc2)Sc2nc3ccccc3n21 (stereo unspecified),-10.2%,8.6%,59.8%,10.5%,?,17.5%,/,/
CN1C(=O)C(CC#N)(C2(CC#N)C(=O)N(C)c3ccccc32)c2ccccc21 (stereo unspecified),-16.1%,/,23.9%,/,/,-14.4%,/,/
CS(=O)(=O)c1sc2nc(-c3cccs3)cc(-c3ccccc3)c2c1N,8.44µM*,10µM*,45.2%,?,?,89.1µM*,?,35.5µM*
CCC1Oc2ccc(C)cc2N(CC(=O)N(Cc2ccc(C)o2)C2CCCC2)C1=O (stereo unspecified),?,17.8µM*,4.3%,4.2%,?,-31.5%,15.8µM*,15.8µM*
CC1C=CCC2C(=O)N(c3cccc(C(=O)NCc4ccccc4)c3)C(=O)C12 (stereo unspecified),-7.7%,-27.3%,20.0%,-23.6%,28.2µM*,-28.4%,?,?
CNc1nc(-c2ccccc2)[n+](-c2ccc(C)cc2)s1,1.5µM*,3.16µM*,11.2µM*,7.94µM*,1.41µM*,20µM*,1µM*,1.78µM*
O=c1c2sc3ccccc3c2[nH]c(=S)n1CCN1CCOCC1,-11.6%,44.7µM*,21.2%,-20.9%,3.55µM*,?,3.98µM*,5.62µM*
COc1ccc(C(=O)N2CCC3(CC2)CN(c2ccc(-c4ccccc4)cc2)C3)cc1,/,3.8%,/,/,-0.7%[12.7 µM],/,/,/
CCOC(=O)CN=C1CC(C)(C)CC2=C1Sc1ncnc(N(C)C)c1N2,-20.5%,10µM*,-2.6%,?,4.47µM*,?,20µM*,14.1µM*
Cc1nonc1C(=O)N/N=C/c1ccc(O)cc1O,-5.9%,4.6%,38.1%,-3.7%,/,-7.5%[11.4 µM],28.2µM*,-0.7%
COc1ccc(-n2c(SCc3ccc([N+](=O)[O-])cc3)nnc2-c2ccccc2)cc1,-5.0%,-3.1%,-2.1%,?,?,?,/,/
CCOC(=O)c1ccc(N2C(=O)c3[nH]nc(-c4ccc(C)cc4)c3C2c2cccc(F)c2)cc1 (stereo unspecified),/,/,8.9%,/,-35.3%[59 µM],-31.0%,/,/
Oc1ccccc1C1CCCCC1c1ccccc1 (stereo unspecified),1.5%,19.7%,72.0%,24.0%,85.7%,5.8%,/,/
CCOC(=O)c1ccc(NC(=O)CN2C(=O)CSC2=O)cc1,-1.6%,5.0%,3.9%,-1.0%,7.9%,-16.3%,0.5%,-7.0%
Cc1csc(N=Nc2ccc(N(C)C)cc2)[n+]1[O-],-2.0%,/,/,/,/,/,17.8µM*,12.1%
CC[C@H](C)[C@H](NC(N)=O)C(=O)Nc1ccc(OC)c(Cl)c1,-8.6%,8.9%,44.8%,-12.9%,-2.4%,-6.5%,/,/
O=C(NNC(=O)c1ccco1)c1ccco1,-10.2%,/,/,/,/,/,/,/
CCN1CCN(CCn2c(=S)[nH]c3ccccc3c2=O)CC1,-1.8%,1.2%,30.9%,2.9%,?,-30.5%,/,/
COCCc1nn2c(=O)cc(COC(=O)COc3ccccc3C)nc2s1,/,/,58.8%,-11.9%,18.9%[59 µM],-26.0%,/,/
Oc1ccc(C23CC4CC(CC(C4)C2)C3)cc1O,-17.5%,79.4µM*,?,?,0.708µM*,22.4µM*,20µM*,20µM*
CN1C/C(=C/c2ccsc2)C(=O)/C(=C/c2ccsc2)C1,-3.4%,-13.6%,-9.7%,?,?,?,/,/
Nc1nc2ccc(S(=O)(=O)N3CCCCC3)cc2s1,0.336µM*,10µM*,6.8%,-1.2%,6.31µM*,-9.9%,12.6µM*,11.2µM*
CCn1c(C)cc(C(=O)COC(=O)c2ccccc2[N+](=O)[O-])c1C,2.9%,/,?,/,/,44.7µM*,?,3.1%
N#Cc1cc2c(nc1SCc1cccnc1)CCCC2,26.7µM*,44.7µM*,-16.0%,16.3%,?,?,3.98µM*,6.31µM*
SMILES,PLK1 PBD inh,Sfp PPTase inh,HP1b binding inh,BAZ2B block,G9a inh,JMJD2A Tudor inh,TbPYK inh,TbPYK ADP-Glo
COc1cc2c(cc1OC)C(c1ccc([N+](=O)[O-])cc1)NCC2 (stereo unspecified),11.9%,-1.8%,-3.3%,1.8%,/,-21.3%,-5.6%,-8.7%
CCc1ccccc1Nc1nc2cc(Cl)c(Cl)cc2nc1-n1nc(C)cc1C,/,/,33.7%,13.5%,10.6%[59 µM],6.2%,/,/
CCOC(=O)C(=Cc1cc(=O)c(OC)co1)C(=O)OCC,23.8µM*,6.31µM*,?,-2.8%,10µM*,4.7%,28.2µM*,?
CCN(CC)C(=O)CSC1=C(C#N)C(c2cccs2)C=C(C)N1 (stereo unspecified),?,50.1µM*,17.4%,15.7%,10µM*,56.2µM*,14.1µM*,14.1µM*
CCN1C(=O)[C@H]2[C@@H](c3ccc(-c4ccc(OC)cc4)c(OC)c3)N3CCCC[C@@]3(C(=O)OC)[C@H]2C1=O,-9.7%,/,23.2%,-1.7%,-13.6%[2.33 µM],-26.2%,/,/
Cc1cc(C)c(C#N)c(SC2CCCCC2=O)n1 (stereo unspecified),-13.5%,-19.7%,42.0%,-2.3%,?,-5.8%,14.1µM*,17.8µM*
Cc1ccc(C)c(NC(=O)C(=O)NCCc2csc(-c3cccc(F)c3)n2)c1,/,/,26.6%[57 µM],0.1%,10.7%[59 µM],-8.6%,/,/
CC(=O)Nc1nnc(SCc2cc(=O)c(OC(=O)c3ccccc3)co2)s1,3.8%,10.4%,25.9%,-12.1%,-19.3%,1.7%,/,/
CCCCN(CCCC)C(=O)c1sc2nc(N3CCOCC3)c3c(c2c1N)CCCC3,29.9µM*,11.2µM*,20.9%,6.7%,44.7µM*,-25.8%,1.58µM*,3.16µM*
Cc1nn(-c2ccccc2)c2c1C1(C(=O)N(C)c3ccccc31)C(C#N)=C(N)O2 (stereo unspecified),?,-4.3%,4.4%,-1.4%,-1.9%[12.7 µM],-15.4%,/,/
Cc1ccc(/C=C/C(=O)Nc2cccnc2)o1,?,-14.6%,?,1.1%,3.55µM*,?,28.2µM*,39.8µM*
Cn1c(=O)c2c(nc(N3CCCCC3)n2CC(O)COc2ccccc2)n(C)c1=O (stereo unspecified),-10.6%,22.4%,10.4%,4.8%,20.6%,-17.3%,/,/
CCC(C)Sc1nnc(CSc2nc(C)cc(C)n2)n1C (stereo unspecified),-4.5%,3.6%,4.9%,4.1%,0.9%,-11.0%,/,/

# Source: PubChem
